Inconclusive results are not listed. Calls of active or inactive are those of the source. The call rests on the fitted dose curve; in most records, active means well fitted cell-killing curve with a large enough effect; inconclusive means small, poorly fitted or top-dose-only effect, or effect the other way; inactive means flat fitted curve, though single readings scatter. *1 amine or outer side, *2 acyl side, *3 side chain or, on linkers, in order; H or OH if unused. Where a SMILES comes first, the peptide text is derived from it. Bridges are numbered along the chain shown (N, C = ends). [ ]: non-standard residue; d: D form. The star is where a group is joined. pTerphenylCO(4''-OnC5H11) = CCCCCOc1ccc(-c2ccc(-c3ccc(C(=O)*)cc3)cc2)cc1; Orn(4R-OH,5R-OH) = O=C([C@H](C[C@@H](O)[C@@H](O)N[*:3])N[*:1])[*:2]; hTyr(3S-OH,4S-OH) = N[C@H](C(=O)O)[C@H](O)[C@@H](O)c1ccc(O)cc1; Pro(3S-OH,4S-Me) = C[C@H]1CN[C@H](C(=O)O)[C@H]1O; Hyp = O=C(O)[C@@H]1C[C@@H](O)CN1
Assays:
Assay in all cases: Primary qHTS to identify gynecologic anti-cancer compounds using libraries of approved drugs and bioactive compounds (AID 1345084); further: nearly all actives have a fitted effect of over 55% in size
C33A = settings: Gynecologic cancer cell panel viability, ATPlite luminescence, 48 h; series mostly up to 57.5 µM
Summary of the method: (§1)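 Five-concentration response, 48 h; readout is ATP-driven luciferase luminescence.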

CAOV3 = settings: Gynecologic cancer cell panel viability, ATPlite luminescence, 48 h; series mostly up to 57.5 µM
Summary of the method: as §1

CASKI = settings: Gynecologic cancer cell panel viability, ATPlite luminescence, 48 h; series mostly up to 57.5 µM
Summary of the method: as §1

Es-2 = settings: Gynecologic cancer cell panel viability, ATPlite luminescence, 48 h; series mostly up to 57.5 µM
Summary of the method: as §1

HeLa = settings: Gynecologic cancer cell panel viability, ATPlite luminescence, 48 h; series mostly up to 57.5 µM
Summary of the method: as §1

Hek293T = settings: Gynecologic cancer cell panel viability, ATPlite luminescence, 48 h, control line for the selectivity index; series mostly up to 57.5 µM
Summary of the method: as §1

JEG-3 = settings: Gynecologic cancer cell panel viability, ATPlite luminescence, 48 h; series mostly up to 57.5 µM
Summary of the method: as §1

OV90 = settings: Gynecologic cancer cell panel viability, ATPlite luminescence, 48 h; series mostly up to 57.5 µM
Summary of the method: as §1

PA-1 = settings: Gynecologic cancer cell panel viability, ATPlite luminescence, 48 h; series mostly up to 57.5 µM
Summary of the method: as §1

SKOV3 = settings: Gynecologic cancer cell panel viability, ATPlite luminescence, 48 h; series mostly up to 57.5 µM
Summary of the method: as §1

Tov-21-G = settings: Gynecologic cancer cell panel viability, ATPlite luminescence, 48 h; series mostly up to 57.5 µM
Summary of the method: as §1

Tov112D = settings: Gynecologic cancer cell panel viability, ATPlite luminescence, 48 h; series mostly up to 57.5 µM
Summary of the method: as §1

Measured: Potency

CC(=O)NC[C@H]1CN(c2ccc(N3CCSCC3)c(F)c2)C(=O)O1
inactive: all assays above

CCN(CC)CCCS(=O)(=O)N[C@H](CCc1ccccc1)c1nc(Cc2ccc(Br)cc2)no1
inactive: all assays above

O=S(=O)(NCc1ccccn1)c1ccc(Br)c2ccccc12
inactive: all assays above

Cc1nc(C(=O)N2CCC[C@H]2Cc2nnc(-c3ccccc3)o2)c(-c2ccccc2F)s1
inactive: all assays above

CC#C[C@@H](CC(=O)O)c1ccc(OCc2ccc(CN3CCC4(C=Cc5ccccc54)CC3)s2)cc1
inactive: all assays above

Cn1c(SCC(=O)N2CCC[C@H]2C(=O)Nc2ccccc2-c2ccccc2)nc2ccccc21
inactive: all assays above

COc1cc(C(=O)NCC2(N(C)C)CCCC2)cc(OC)c1OCc1ccccc1
inactive: all assays above

O=C1Nc2ccccc2-c2nc3ccccc3c(=O)n2-c2c(O)cccc21
inactive: all assays above

Cc1noc(-c2ccc(-c3ccc(CC(=O)O)cc3)cc2)c1NC(=O)O[C@H](C)c1ccccc1Cl
inactive: all assays above

CN1CCN(C(=O)CN[C@@H]2C[C@H]2c2ccc(OCc3ccccc3)cc2)CC1
inactive: all assays above

NS(=O)(=O)c1ccc(N2CCN(CC[C@@H]3OCCc4ccccc43)CC2)cc1
inactive: all assays above

CC1=CC2/C=C(\C)CCC3OC(C)(C)OC3CCC(=O)C23C(=O)NC(CC(C)C)C3C1C (stereo not drawn)
inactive: all assays above

COc1cc(CCc2ccc(OCC=C(C)C)cc2)cc(OC)c1OC
inactive: all assays above

Cc1cc(-c2cc(OC(=O)c3ccccc3)ccc2Cl)cc2nnc(Nc3ccc(OCCN4CCCC4)cc3)nc12
inactive: all assays above

CC(=O)O[C@@H]1CC2C(/C=C(\C)C(=O)[C@@]3(O)C[C@@H](C)[C@H](OC(=O)c4ccccc4)C3/C=C/1C)C2(C)C (stereo partly drawn)
inactive: all assays above

CC(C)C(C)C(O)C1CC23CC(=O)C4(O)C(=C2CCC3C1C)C=CC1(O)CC(O)CCC14C (stereo not drawn)
inactive: all assays above

COc1c(CCC(=O)O)cccc1O[C@@H]1O[C@H](CO)[C@@H](O)[C@H](O)[C@H]1O
inactive: all assays above

CN1CCN(c2ccc(-c3cccc(CN4CCOCC4)c3)cc2NC(=O)c2c[nH]c(=O)cc2C(F)(F)F)CC1
inactive: all assays above

CC1(NC(=O)c2ccc(C#Cc3cccc(F)c3)cn2)COC1
inactive: all assays above

CCCCOc1ccc(S(=O)(=O)n2c(C)nc3ccccc32)cc1
inactive: all assays above

COC1C(OC(=O)/C=C/C=C/C=C/C=C/C(=O)O)CCC2(CO2)C1C1(C)OC1CC=C(C)C (stereo not drawn)
inactive: all assays above

C=C(C)C1CCC2(C(=O)O)CCC3(C)C(CCC4C5(C)C(C=O)C(O)C(C)(C)C5CCC43C)C12 (stereo not drawn)
inactive: all assays above

CC(=O)OC1CC(C)C2(CCC3(CC(=O)OC3O)O2)C2(C)CCCC(C)(C)C12 (stereo not drawn)
inactive: all assays above

C=C(C(=O)O)[C@@H]1CC=C(CCC(C)=O)[C@@H](C)CC1
inactive: all assays above

CN(C)S(=O)(=O)c1ccc(NC(=S)N2CCC(C(O)(c3ccccc3)c3ccccc3)CC2)cc1
inactive: all assays above

CC(=O)OC[C@]12[C@H](OC(C)=O)C(=O)[C@@H]3[C@@H](O)[C@@]14O[C@@]3(C)COC(=O)c1cccnc1[C@@H](C)[C@H](C)C(=O)O[C@@H]([C@H](O)[C@@H]2OC(C)=O)[C@]4(C)O
inactive: all assays above

O=C(O)c1cccc(-c2ccc(-c3cn(C(=O)N4CCCCC4Cc4ccccc4)nn3)cc2)c1 (stereo not drawn)
inactive: all assays above

Cc1cc2sc(NC(=O)Cc3ccccc3)nc2cc1Cl
inactive: all assays above

O=C(O)C1=CO[C@@H](O[C@@H]2O[C@H](CO)[C@@H](O)[C@H](O)[C@H]2O)[C@@H]2C(CO)=CC[C@H]12
inactive: all assays above

C=C1C(=O)O[C@@H]2/C=C(\CO)CC/C=C(\CO)[C@H](OC(C)=O)C(OC(=O)C(C)CC)C12 (stereo partly drawn)
inactive: all assays above

COc1ccccc1N1CCN(CC[C@@](C)(C(=O)C2CCCCC2)c2ccccc2)CC1
inactive: all assays above

CC(=O)OC/C(=C/C(=O)O)CC[C@@H]1C(C=O)=CC[C@@H]2C(C)(C)CCC[C@@]12C
inactive: all assays above

COc1ccc(C#Cc2ccc(C(=O)N3CCC[C@@H](CO)C3)cc2)cc1
inactive: all assays above

CCCCCOc1ccc(-c2ccc(-c3ccc(C(=O)N[C@H]4C[C@@H](O)[C@@H](O)NC(=O)[C@@H]5[C@@H](O)[C@@H](C)CN5C(=O)[C@H]([C@@H](C)O)NC(=O)[C@H]([C@H](O)[C@@H](O)c5ccc(O)cc5)NC(=O)[C@@H]5C[C@@H](O)CN5C(=O)[C@H]([C@@H](C)O)NC4=O)cc3)cc2)cc1 ({pTerphenylCO(4''-OnC5H11)}-[Orn(4R-OH,5R-OH)]T[Hyp][hTyr(3S-OH,4S-OH)]T[Pro(3S-OH,4S-Me)]; lactam 1-C)
inactive: all assays above
